Potency and affinity values are given separately.
Experiments:
Klebsiella pneumoniae = conditions: Concentration 20 uM; ASSAY_TEST Inhibition of Bacterial Growth; detection method Absorption (OD600); MEDIA CAMHB; plate type 384well; NBS; CORNING #3640; time 18 hr
Candida albicans = conditions: 20 µM
Cryptococcus neoformans = conditions: Concentration 20 uM; ASSAY_TEST Inhibition of Fungal Growth; detection method Resazurin; Absorption (OD600-OD570); plate type 384well; NBS; CORNING #3640

Compound | Inhibition (Klebsiella pneumoniae) [%] | Inhibition (Candida albicans) [%] | Inhibition (Cryptococcus neoformans) [%]
CN(C)CCOC(c1ccccc1)c1ccccc1.Cl [DIPHENHYDRAMINE HYDROCHLORIDE] | 1.03 | 4.49 | 4.12
CC12CC3CC(C)(C1)CC(N)(C3)C2.Cl [MEMANTINE HYDROCHLORIDE] | 12.73 | 4.09 | -0.08
Cc1sc(N)c(C(=O)c2cccc(C(F)(F)F)c2)c1C | 7 | 1.23 | -0.97
CC(=O)O.NCc1ccc(S(N)(=O)=O)cc1 [MAFENIDE ACETATE] | 13.84 | 0.67 | -7.57
CC(C)NCC(O)COc1ccc(COCCOC(C)C)cc1.CC(C)NCC(O)COc1ccc(COCCOC(C)C)cc1.O=C(O)/C=C/C(=O)O (stereo unspecified) [BISOPROLOL FUMARATE] | 12.19 | 0.23 | -4.67
CC(=O)S[C@@H]1CC2=CC(=O)CC[C@]2(C)[C@H]2CC[C@@]3(C)[C@@H](CC[C@@]34CCC(=O)O4)[C@H]12 [SPIRONOLACTONE] | 18.33 | 1.56 | -2.8
CN1CCN(C2=Nc3ccccc3Oc3ccc(Cl)cc32)CC1.O=C(O)CCC(=O)O [LOXAPINE SUCCINATE] | 7.32 | 2.62 | -0.59
Cc1cccc(Nc2ccccc2C(=O)O)c1C [MEFENAMIC ACID] | 12.13 | 7.85 | 2.83
CN(C)CCOC(C)(c1ccccc1)c1ccccn1.O=C(O)CCC(=O)O (stereo unspecified) [DOXYLAMINE SUCCINATE] | 9.97 | 0.07 | -8.18
COc1ccc(CN2CCN(C(c3ccc(F)cc3)c3ccc(F)cc3)CC2)c(OC)c1OC.Cl.Cl | -0.73 | 2.16 | -36.76
Cl.c1ccc2c(c1)CCCC2C1=NCCN1 (stereo unspecified) [TETRAHYDROZOLINE HYDROCHLORIDE] | 14.26 | 3.03 | -3.23
CN1CC(=O)N2[C@H](c3ccc4c(c3)OCO4)c3[nH]c4ccccc4c3C[C@@H]2C1=O | 2.98 | -1.32 | -3.58
Oc1ncc(F)cn1 | 12.75 | 0.46 | -8.59
Cc1cccc(Nc2ccncc2S(=O)(=O)NC(=O)NC(C)C)c1 [TORSEMIDE] | 8.97 | 2.49 | 0.39
Cn1cnc([N+](=O)[O-])c1Sc1ncnc2[nH]cnc12 [AZATHIOPRINE] | 13.95 | 4.62 | -6.38
Nc1ncnc2c1ncn2[C@@H]1O[C@H](CO)[C@@H](O)[C@@H]1O [VIDARABINE] | 13.1 | 4.29 | 1.72
CN(C)c1nc(N(C)C)nc(N(C)C)n1 [ALTRETAMINE] | 4.59 | 4.65 | -7.07
CS(=O)(=O)c1ccc(C2=C(c3ccccc3)C(=O)OC2)cc1 [ROFECOXIB] | 8.3 | 2.84 | -2.65
Cc1cn([C@H]2C=C[C@@H](CO)O2)c(=O)[nH]c1=O [STAVUDINE] | 14.08 | 2.99 | 0.51
CC(=O)O[C@]1(C(C)=O)CC[C@H]2[C@@H]3C[C@H](C)C4=CC(=O)CC[C@]4(C)[C@H]3CC[C@@]21C [MEDROXYPROGESTERONE ACETATE] | 17.28 | 4.88 | -5.46
CCc1ccc(CCOc2ccc(CC3SC(=O)NC3=O)cc2)nc1.Cl (stereo unspecified) [PIOGLITAZONE HYDROCHLORIDE] | 2.41 | 2.58 | -2.27
COc1cc2c(cc1OC)C(=O)C(CC1CCN(Cc3ccccc3)CC1)C2.Cl (stereo unspecified) [DONEPEZIL HYDROCHLORIDE] | 5.21 | 3.08 | -7.79
NS(=O)(=O)c1cc2c(cc1Cl)N=CNS2(=O)=O [CHLOROTHIAZIDE] | 4.1 | 4.39 | -0.92
CN(Cc1cnc2nc(N)nc(N)c2n1)c1ccc(C(=O)N[C@@H](CCC(=O)O)C(=O)O)cc1.O | 9.2 | 12.2 | -1.89
O=S(=O)([O-])CCS.[Na+] [MESNA] | 6.51 | 4.45 | 1.48
NC(=O)c1cccnc1 [NIACINAMIDE] | 11.31 | 2.62 | -0.49
CN1CCN(CCCN2c3ccccc3Sc3ccc(Cl)cc32)CC1.O=C(O)/C=C\C(=O)O.O=C(O)/C=C\C(=O)O [PROCHLORPERAZINE MALEATE] | 14.2 | 3.08 | -1.92

Reference: ChEMBL document CHEMBL4513141, “CO-ADD screening of NIH (USA) - Clinical Collection” (2021)
